FUS suppressor – suppressors of FUS proteinopathy in yeast. S. cerevisiae FUS-expressing, growth rescue, OD600, 24 h. Potency, µM (top dose mostly 76.6 µM), most hits filed as activators. 390,000 tested, 0.24% active. AID 1347120;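 further: plate controls were DMSO vehicle for no effect and reference control for full effect; nearly all actives have a fitted effect of over 55% in size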
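Quantitative HTS measuring growth restoration of FUS-toxic yeast. Galactose-induced cells (OD 0.005) were exposed 24hr at 30C to compounds at several concentrations, then absorbance at 600 nm was recorded.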
Abeta yeast res – compounds reversing amyloid beta toxicity in yeast | AID 1347071 | 410,000 tested, 0.063% active | Potency, µM (doses to about 46.1 µM), usual class: activators | yeast expressing A-beta42, growth rescue, OD600, 48 h; response scale: 0% DMSO, 100% iron-clioquinol control; further: nearly all actives have a fitted effect of over 55% in size
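Yeast A-beta toxicity model in growth medium with pinned compounds, 48 h at 30 C; growth read as absorbance at 600 nm. Normalized to FeCl3/clioquinol equimolar mix (positive) and DMSO (negative).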
TDP43 rescue – inhibitors of TDP-43 toxicity in yeast; AID 652104; TDP-43 expressing yeast growth rescue, BacTiter-Glo, 24 h; 410,000 tested, 1.8% active; Potency, µM (top dose mostly 46.1 µM), without a hit: top-dose growth rescue (activation), actives largely listed as activators; further: % of control where 0% means no effect; nearly all actives have a fitted effect of over 50% in size
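Cell-based yeast growth screen: TDP-43 expression induced in galactose, inoculum OD600=0.02 after raffinose pregrowth to mid-log. Read-out BacTiter-Glo luminescence at 24 hr, 30 deg C; inhibition of toxicity seen as signal increase.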
aSyn rescue – rescues yeast growth from alpha-synuclein toxicity. Yeast expressing alpha-synuclein, growth rescue, BacTiter-Glo, 24 h. Potency, µM (titrated, usually from 46.1 µM), inactives show at the highest dose growth rescue (activation), usual class: activators. 370,000 tested, 0.14% active. AID 652106; further: % of control where 0% means no effect; nearly all actives have a fitted effect of over 65% in size
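Readout is rescue of growth in alpha-synuclein-expressing yeast, so inhibitors of toxicity appear as activators. Growth after 24 hr at 30 deg C in galactose medium is quantified by luminescence.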
* marks the source's active call; other numbers are inactive results; i = inactive; ? = inconclusive; nt = no result shown. Shown are actives, neighbours in structure and some others; about 2.1% of the full set was active somewhere. The call rests on the fitted dose curve; in most records, active means well fitted curve in the direction sought with a large enough effect; inconclusive means small, poorly fitted or top-dose-only effect, or another doubt; inactive means no such curve, though single readings can be large; an effect the other way counts as inactive or inconclusive. Potency means the concentration at half of the fitted maximal effect.

SMILES	FUS suppressor	Abeta yeast res	TDP43 rescue	aSyn rescue
O=C(CN(c1ccc(F)cc1)S(=O)(=O)c1ccc2c(c1)OCCO2)Nc1ccccc1	i	i	-5%	nt
CCc1ccc(N(CC)C(=O)Cc2c(C(=O)O)n(C)c3ccccc23)cc1	i	i	28µM*	-11%
COc1cccc(CNC(=O)c2cc(-c3cccc(OC)c3)n[nH]2)c1	i	i	20µM*	nt
CCCC(=O)Oc1c(Sc2ccc(C)cc2)c(C)nn1-c1ccccc1	i	i	11µM*	nt
C=CCN1C(=O)/C(=C/c2ccc(OCC(=O)O)cc2)S/C1=N/c1nccs1	i	i	22%	3%
COc1ccc2oc(=O)cc(CN3CCN(C(=O)c4ccccc4F)CC3)c2c1	i	i	0%	nt
C#CCOCCOCCOCCNc1nc(N2CCN(C(=O)CCCCCCCCCCNC(=O)Cn3cc(C[C@@H](C)O)nn3)CC2)nc(N2CCN(C(=O)CCCCCCCCCCNC(=O)[C@H](CCCCN)n3cc(C[C@@H](C)CC)nn3)CC2)n1	10µM*	i	-5%	-52%
O=[N+]([O-])c1ccc(Sc2nccn2Cc2ccccc2)c([N+](=O)[O-])c1	nt	i	14µM*	-7%
Cc1oc2c(c1C(=O)O)C(=O)c1ccccc1C2=O	i	i	-45%	9%
CCN(CC)S(=O)(=O)c1ccc(N2CCOCC2)c(NC(=O)c2ccccc2)c1	i	i	23%	9%
COC(=O)C1CN(Cc2ccccc2)CCS(=O)(=O)N1Cc1cn(Cc2ccc(F)cc2)nn1 (stereo unspecified)	i	nt	nt	nt
CCCCc1ccc(S(=O)(=O)NC(=O)C2(C)CCN2C(=O)CCc2cccs2)cc1 (stereo unspecified)	i	i	35µM*	1%
N/C(=N\OC(=O)c1ccc(Cl)cc1)c1ccn[nH]1	i	i	?	-9%
CN1c2ccccc2-c2nc3ccccc3n2C1c1cccs1 (stereo unspecified)	i	i	7.1µM*	-35%
CCCCn1c(CN(Cc2ccccc2)Cc2ccccc2)nc2c1c(=O)n(C)c(=O)n2C	i	i	-5%	1%
CCOc1ccc(C2=C(C(=O)CC)Sc3nncn3N2C(=O)CC)cc1	i	i	20µM*	nt
CCOc1cccc2sc(N3CCN(C(=O)C(C)(C)C)CC3)nc12	i	i	11µM*	nt
O=C(NCCC1=CCCCC1)C1CCC(=O)N(Cc2ccc(Cl)cc2)C1 (stereo unspecified)	i	i	-26%	4%
C=CCN(c1ccccc1)S(=O)(=O)c1cccc(C(=O)Nc2ccc(N3CCOCC3)cc2)c1	i	i	14µM*	1%
Cc1ccc(-n2c(SCC(=O)c3ccc(O)c(O)c3)nnc2-c2ccccc2)cc1	7.9µM*	nt	nt	nt
Cc1ccc(Cl)cc1N(C)C(=O)c1cc2ccc3cccnc3c2[nH]1	?	i	25µM*	nt
CC1(C(=O)NS(=O)(=O)c2ccccc2C(F)(F)F)CCN1C(=O)CC1CCCCC1 (stereo unspecified)	i	i	20%	-2%
Cc1[nH]n(-c2ccccc2)c(=O)c1/C=N/N1C(=O)c2cccc3cccc(c23)C1=O	i	?	18µM*	?
N#Cc1ccc(-c2c(-c3ccccc3)ncc3cc(F)ccc23)cc1	i	i	16µM*	-35%
CC(=O)c1ccc(NC(=S)N2CCC(Cc3ccccc3)CC2)cc1	i	?	25µM*	15%
SMILES	FUS suppressor	Abeta yeast res	TDP43 rescue	aSyn rescue
O=C(Cc1ccccc1)N1CCN=C1SCc1cccc([N+](=O)[O-])c1	i	i	21%	11%
Cc1c(Cl)ccc2sc(N3CCN(C(=O)CS(=O)(=O)c4ccccc4)CC3)nc12	?	13µM*	18µM*	nt
Cc1[nH]n(-c2ccccc2)c(=O)c1Sc1ccc(Cl)cc1	i	i	10%	-54%
Cc1ccc(S(=O)(=O)N(C)C[C@@H]2Oc3ncc(C#CCC(C)C)cc3C(=O)N([C@H](C)CO)C[C@H]2C)cc1	28µM*	i	25µM*	6%
Clc1cccc(CON/C=N/c2ncnc3sccc23)c1	i	i	3.5µM*	-14%
COc1ccc(C(=O)NC(=S)NNC(=O)[C@H]2C[C@@H]2c2ccccc2)cc1OC	i	?	28%	18µM*
O=C(Nc1nc2ccsc2c(=O)s1)C1CCC1	i	i	10µM*	7%
Cn1cccc1C(=O)NCCc1ccc(Cl)cc1	i	i	?	?
